# In all, about 140,000 compounds went through this assay and about 4,300 (3.1%) were called active. Not shown: some 21% with an inconclusive outcome. The entries come from a sample that favours actives as a whole. A number with no mark means an inactive call.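 How the source made its calls: active means readout at or below -70, meaning at least 70% loss of cells showing the perinucleolar compartment, a nuclear body marking cancer cells; inconclusive means readout between -30 and a set limit; inactive means the rest.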
# Experiment: High Content Assay for Compounds that inhibit the Assembly of the Perinucleolar Compartment;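 further: plate controls were DMSO wells for no effect and camptothecin positive control wells for full effect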
# Conditions: PC3M PTB-GFP, PNC prevalence imaging, 16 h; at 10 µM; stronger effect = lower value
# Summary of the method: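 PC3M cells stably expressing PTB-GFP, 750–1000 cells/well, treated 16 h at 37 °C with compound (23 nl of library stock), in duplicate. After paraformaldehyde fixation and Hoechst stain, imaged at 20x; PNC prevalence scored by image analysis.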
row,Structure (SMILES),"activity change (PNC), negative = inhibition"
1,CCNC(=O)NC(=O)C(C)OC(=O)C1CCN(S(=O)(=O)c2ccccc2F)CC1 (configuration not stated),-28.8%
2,O=C(COc1ccc(Cl)cc1)Nc1ccccc1CO,-92.3% (active)
3,COc1cc(NC(=O)Nc2ccc(C)cc2)cc([N+](=O)[O-])c1,-87.1% (active)
4,COc1ccc(C2SCCN2S(=O)(=O)c2ccccc2)cc1OC (configuration not stated),-9.05%
5,O=C(OCN1C(=O)c2ccccc2C1=O)/C(=C\c1ccco1)NC(=O)c1ccccc1,73.8%
6,O=C(NNC1CC(=O)N(c2cccc(Cl)c2)C1=O)c1cccnc1 (configuration not stated),-121% (active)
7,N#Cc1c(NC(=O)CCCN2C(=O)c3ccccc3C2=O)oc(-c2ccccc2)c1-c1ccccc1,-11.2%
8,CCC(CC)C(=O)N1CCN(c2cccc(C)c2C)CC1,-15.3%
9,CCCN=C1NC(=O)C(CC(=O)NCCc2ccc(OC)c(OC)c2)S1 (configuration not stated),58.6%
10,COc1cc(C2C(N3C(=O)c4ccccc4C3=O)C(=O)N2c2ccc(C)c(C)c2)cc(OC)c1OC (configuration not stated),31.7%
11,OCCCN1c2ccccc2Nc2nnc(-c3ccccc3)cc21,-15.1%
12,CCOc1ccccc1C(=O)NCCCn1ccnc1,15.6%
13,Nc1nc(SCC(=O)NNc2c(Cl)cc(Cl)cc2Cl)n[nH]1,21.1%
14,Cc1nc(-c2ccc(NC(=O)c3cccs3)cc2)cs1,20.4%
15,COc1ccc(/C(N)=N/OC(=O)CCCc2ccccc2)cc1,-16.1%
16,O=C(COC(=O)c1cc(-c2cccs2)nn1-c1ccccc1)Nc1cc([N+](=O)[O-])ccc1Cl,21.6%
17,CC(=O)c1ccc(OCCN2CCOCC2)cc1,20.1%
18,COc1cccc(N2CCN(C3CC(=O)N(c4ccc(Cl)cc4)C3=O)CC2)c1 (configuration not stated),-3.5%
19,Cc1ccc(NC(=O)c2oc(=O)c3ccccc3c2-c2ccccc2)c(C)c1,36.6%
20,Cc1ccn(CC(=O)N2N=C(C(F)F)CC2(O)C(F)F)n1 (configuration not stated),3.67%
21,Cc1ccc(N(CC(=O)Nc2cccc(N(C)S(C)(=O)=O)c2)S(C)(=O)=O)cc1,24.2%
22,S=C(NCCc1ccccc1)NCC1CCCO1 (configuration not stated),-9.43%
23,CC(C)C(=O)NC(NC(=S)NC1CCS(=O)(=O)C1)C(Cl)(Cl)Cl (configuration not stated),-100% (active)
24,O=C(NN1C(=O)C2C3C=CC(O3)C2C1=O)c1ccncc1 (configuration not stated),36%

row,Structure (SMILES),"activity change (PNC), negative = inhibition"
1,O=C(CNC(=O)Cc1ccccc1)NCC(=O)OCC(=O)c1ccccc1Cl,90.5%
2,COc1ccc(C(=O)Nc2ccc(S(=O)(=O)Nc3onc(C)c3C)cc2)cc1OC,85.8%
3,COCCn1c(=O)[nH]c(=O)c2cc(C(=O)c3cc(OC)ccc3O)cnc21,-8.95%
4,Cc1ccc(NC(=O)CN2CCC3(O)CCCCC3C2c2ccc3c(c2)OCO3)c(C)c1 (configuration not stated),-90% (active)
5,COc1ccccc1-c1nnc(NC(=O)c2cccc(N3C(=O)CCC3=O)c2)o1,-7.63%
6,O=C(N/N=C/c1coc2ccccc2c1=O)c1cc2ccccc2o1,11%
7,O=C(COc1ccccc1F)NNC(=O)c1ccc(N2CCCCC2)c([N+](=O)[O-])c1,-26.5%
8,CN(CC(=O)Nc1ccc(N2CCOCC2)cc1)CC(=O)Nc1ccccc1[N+](=O)[O-],-100% (active)
9,CC(C)=C(NC(=O)c1ccccc1)C(=O)N/N=C(\C)c1ccccc1O,6.63%
10,CCCCCOc1ccc(CSC2=NCCN2)cc1[N+](=O)[O-],-84.7% (active)
11,CCOC(=O)NC(=O)C(=CNc1cccc(OC)c1)C(=O)NC(=O)OCC,45.4%
12,O=C(NCCc1ccccc1)/C(=C\c1ccc([N+](=O)[O-])cc1)NC(=O)c1ccccc1,-6.81%
13,CC(=O)c1ccc(NC(=O)Nc2ccc([N+](=O)[O-])cc2C)cc1,-13%
14,Cc1ccc(O)c(-c2cc(C(=O)NCc3ccccc3)[nH]n2)c1,-13.6%
15,COC(=O)c1ccccc1NC(=O)CSc1ccccn1,6.08%
16,O=C(CN1CCOCC1)N1CCCc2c1c(=O)oc1ccc(OCc3ccccc3)cc21,-90.3% (active)
17,N#CCCN1CCN(S(=O)(=O)c2ccc(S(=O)(=O)N3CCCC3)cc2)CC1,-15%
18,O=C(c1ccc(Cl)c(Cl)c1)N1CCCC1,50.1%
19,CC(C)CCNC(=O)c1cccnc1Sc1ccccc1,23.2%
20,CCCNC(=O)c1ccccc1NC(=O)CSCc1ccc(OC)cc1,-26.5%
21,c1ccc2cc3c(NCCN4CCOCC4)ccnc3cc2c1,-103% (active)
22,Cc1nc2ccccc2nc(C)c1=NOCc1ccc(Cl)cc1Cl,-24.9%
23,Cc1ccc(Cl)cc1N1CCN(C(=O)c2cccc3c(=O)c(C)c(-c4ccccc4)oc23)CC1,2.98%
